Among the data in PubChem BioAssay (NCI) are growth values, retold here.

Compounds without any hit were thinned out: in the full panel of roughly 83,000, 20% have a hit.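 Cells were grown in 96-well plates and exposed to the test compound at a single concentration for 48 hours; results are reported as percent growth, with values below 10 considered active.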 Values without a mark were called inactive. Active and inactive are the calls of the source.

This test deals with HL-60(TB) leukemia. Nature of the test: NCI-60 one-dose screen, 48 h (100 = growth as untreated, 0 = no growth, -100 = all killed). The settings on record: 10 µM unless noted.
On to `CS(=O)(=O)c1ccc(-c2[nH]c3ccc(F)cc3c2/C=N/O)cc1`, for which the growth was 101%.

Take `Cc1[nH]n(-c2cccc(Cl)c2)c(=O)c1/C=C1\C=Nc2ccc(Br)cc21`: the growth is 38.5%.

For the molecule `Oc1cccc2c1NCCC2`, the growth is 7.84% (active).

`CNS(=O)(=O)Oc1ccc(-c2sc3cc(OS(=O)(=O)NC)ccc3c2C(=O)c2ccc(OCCN3CCCCC3)cc2)cc1`: the growth was 94.8%.

On to `CCOC(CN=Cc1cc(C)c2[nH]c3ccccc3c2c1C)OCC`, for which the growth was 76.6%.

Turning to `O=C(Nc1ccccc1O)c1ccccc1Nc1ccnc(C(F)(F)F)c1`, the growth was 68.3%.

For `COc1ccc(-c2[nH]c3ccccc3c2/C=C(\C#N)S(=O)(=O)c2ccccc2)cc1`, the growth was -28.4% (active).

In the case of `CN(C)C(=O)OCc1nc2c(N3CCOCC3)nc(-c3ccccc3)nc2n1C`, the growth is -29.2% (active).

In the case of `COc1ccc2[nH]c(O)c(/C=c3/cc4c(c(-c5cc(OC)c(OC)c(OC)c5)n3)=Nc3ccccc3-4)c2c1`, the growth was 58.8%.

`CC1CN=C(c2cccc(-c3ccc(-c4ccccc4)o3)c2)N1` (centres undefined): the growth was -46.1% (active).

As for `CCOC(=O)c1c(C)nc(C)c(C(=O)OCC)c1-c1cccnc1`, the growth was 61.1%.

As for `ClC1=C2NC=NC2n2c(nnc2-c2ccc(Cl)cc2)N1` (centres undefined), the growth was 118%.

Turning to `COc1ccc(-c2nc3sc(-c4cc(OC)c(OC)c(OC)c4)nn3c2/C=C2/C(=O)Nc3ccc(F)cc32)cc1`, the growth was 35.8%.

With `Nc1ccc(-c2cc3c(Nc4ccc(Oc5cccc(C(F)(F)F)c5)c(Cl)c4)ncnc3s2)cc1`, the growth is 54.9%.
